Data from PubChem BioAssay (NCATS).
Records with an inconclusive call do not appear. A call without a number means that no potency is given here. Values without a mark were called inactive. The source made the active and inactive calls. Calls come from the whole dose curve; as a rule, active = well fitted curve in the direction sought with a large enough effect; inconclusive = small, poorly fitted or top-dose-only effect, or another doubt; inactive = no such curve, though single readings can be large; an effect the other way counts as inactive or inconclusive.

Each molecule was assayed against Rap guanine nucleotide exchange factor 3 (Homo sapiens) (UniProt O95398) (assay: Counterscreen qHTS for antagonist of cAMP-regulated guanine nucleotide exchange factor 3 (EPAC1) (AID 1645888;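 note: fluorescence loss as bound BODIPY-GDP is released from Rap1B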)). Conditions: Rap1B-BODIPY-GDP nucleotide exchange, fluorescence; series mostly up to 154 µM.
Rap guanine nucleotide exchange factor 3 (Homo sapiens), sequence (O95398 whole entry, looked up): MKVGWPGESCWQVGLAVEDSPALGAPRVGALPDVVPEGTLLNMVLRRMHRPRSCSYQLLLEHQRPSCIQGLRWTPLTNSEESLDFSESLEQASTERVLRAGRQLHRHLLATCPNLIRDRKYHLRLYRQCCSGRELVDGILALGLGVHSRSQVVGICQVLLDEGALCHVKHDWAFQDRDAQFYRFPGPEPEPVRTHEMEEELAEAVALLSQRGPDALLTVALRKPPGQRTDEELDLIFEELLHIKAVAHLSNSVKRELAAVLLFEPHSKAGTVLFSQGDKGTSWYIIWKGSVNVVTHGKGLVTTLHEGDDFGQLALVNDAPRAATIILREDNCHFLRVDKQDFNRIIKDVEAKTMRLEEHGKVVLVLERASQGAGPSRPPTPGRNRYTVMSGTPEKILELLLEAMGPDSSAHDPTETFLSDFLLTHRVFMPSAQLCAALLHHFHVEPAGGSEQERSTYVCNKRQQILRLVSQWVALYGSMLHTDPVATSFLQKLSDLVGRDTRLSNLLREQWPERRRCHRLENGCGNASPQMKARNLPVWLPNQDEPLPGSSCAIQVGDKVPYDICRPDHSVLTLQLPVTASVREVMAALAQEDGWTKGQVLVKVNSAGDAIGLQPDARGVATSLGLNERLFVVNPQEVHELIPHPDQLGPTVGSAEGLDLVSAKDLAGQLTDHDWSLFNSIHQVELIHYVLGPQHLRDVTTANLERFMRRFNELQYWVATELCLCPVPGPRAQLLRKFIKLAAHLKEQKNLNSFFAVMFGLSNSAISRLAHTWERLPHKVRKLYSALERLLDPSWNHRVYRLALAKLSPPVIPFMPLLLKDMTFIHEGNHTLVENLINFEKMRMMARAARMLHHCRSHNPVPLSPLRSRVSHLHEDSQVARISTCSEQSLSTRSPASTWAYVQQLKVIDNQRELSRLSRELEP
How it was run: (§1)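 Rap1B-BODIPY-GDP 250 nM + GDP 50 uM; cpds 7-pt, final 9.74 nM–152 uM (activator mode) or from 7.32 nM upwards (inhibitor mode); RT; FI 480/540 nm at 5 and 30 min, then ± cAMP, reread.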

Row | SMILES | Potency | activity change, negative = inhibition
1 | C[C@H](CCC(=O)O)[C@H]1CC[C@H]2[C@@H]3CC[C@@H]4C[C@H](O)CC[C@]4(C)[C@H]3CC[C@]12C | inactive | 
2 | CC1=C(C(=O)OCc2ccccc2)C(c2ccc(C(C)(C)C)cc2)NC(=O)N1CCCCCC(=O)O (stereo unspecified) | inactive | 
3 | CCCCC[C@H](C)N1C[C@H](COCc2ccccc2)Oc2cc(N3CCC[C@H]3C(N)=O)ccc2S1(=O)=O | inactive | 
4 | COc1ccc(-c2nn(-c3ccccc3)cc2/C=C2/SC(=S)N(CCCC(=O)O)C2=O)c(C)c1 | inactive | 
5 | Cc1ccc(O)c(CNc2ccc(S(=O)(=O)Nc3nccs3)cc2)c1 |  | 1.37% [at 30.8 µM]
6 | CN(N=Nc1ccc([N+](=O)[O-])cc1)c1ccccc1 | inactive | 
7 | Nc1ccc2nc3c(=O)[nH]c(=S)[nH]c3nc2c1 | inactive | 
8 | Cc1ccccc1-c1ccc(CN2C(C(C)C)C(=O)N(Cc3cn(CCC4OCCO4)nn3)CCS2(=O)=O)cc1 (stereo unspecified) | inactive | 
9 | COc1cc(/C=C/[N+](=O)[O-])ccc1OCc1cccc(C(=O)O)c1 | inactive | 
10 | O=C(O)C1Nc2c(Cl)cc(Cl)c(Cl)c2C2C=CCC12 (stereo unspecified) | inactive | 

The molecules below were run against Rap guanine nucleotide exchange factor 3 (Homo sapiens) (UniProt O95398) (assay: Counterscreen qHTS for agonist of cAMP-regulated guanine nucleotide exchange factor 3 (EPAC1) (AID 1645889; note: nearly all actives have a fitted effect of over 40% in size; note: potency is the fitted concentration of half-maximal effect)). Conditions: EPAC1 Rap1B-BODIPY-GDP exchange, fluorescence; series mostly up to 154 µM.
How it was run: as §1

Row | SMILES | Potency | activation
11 | CCN1CC=C2C(C#N)=C(N)C(C#N)(C#N)C(CCc3ccccc3)C2C1 (stereo unspecified) | 5.62 µM (active) | 
12 | CCCCC[C@H](C)N1C[C@@H](COCc2ccccc2)Oc2cc(N3CC[C@H](N(C)C)C3)ccc2S1(=O)=O | inactive | 
13 | COc1ccccc1-c1nc2ccccc2n(CC(C)C)c1=O | inactive | 
14 | C[C@H](CCC(=O)O)[C@H]1CC[C@H]2[C@@H]3CC[C@@H]4C[C@H](O)CC[C@]4(C)[C@H]3CC[C@]12C | inactive | 
15 | CCCCN(C=O)c1c(CC)nc2c(OCc3ccc(C(F)(F)F)cc3)cccn12 | inactive | 
16 | CC1=C(C(=O)OCc2ccccc2)C(c2ccc(C(C)(C)C)cc2)NC(=O)N1CCCCCC(=O)O (stereo unspecified) | inactive | 
17 | CCCCOc1ccc(C(=O)N/N=C/c2cn[nH]c2-c2ccc(OC)c(OC)c2)cc1 | inactive | 
18 | CN(CC(=O)Nc1ccccc1Cl)C(=O)c1ccc(-c2cccc(C(F)(F)F)c2)o1 | inactive | 
19 | CCOC(=O)c1c(C)[nH]c(C)c1C(=O)COC(=O)c1cc(OC)cc(OC)c1 | inactive | 
20 | Cc1ccc(S(=O)(=O)c2nc(-c3ccco3)oc2SC(C)C)cc1 |  | 16.5% [at 30.8 µM]
21 | CCC(CO)Oc1cc(NCc2ccc(C(C)(C)C)cc2)c2ncn(C(C)C)c2c1 (stereo unspecified) | inactive | 
22 | COc1ccc(CCC(=O)N(C)CC(=O)Nc2ccc(Cl)c(C(F)(F)F)c2)cc1 | inactive | 
23 | Cc1cc(C)c2nc(C(F)(F)F)nc(N3CC(C)OC(C)C3)c2c1 (stereo unspecified) | inactive | 
24 | Cc1ccc(S(=O)(=O)N2CCOCC2)cc1NC(=O)COC(=O)CCOc1ccc(C(C)(C)C)cc1 | inactive | 
25 | CCCOP(=O)(OCCC)C(Nc1cccc(C(F)(F)F)c1)c1ccc(C)cc1 (stereo unspecified) | inactive | 
26 | CCCN(CC(=O)Nc1ccccc1C)C(=O)c1oc2ccc(OCC)cc2c1C | inactive | 

Row | SMILES | Potency | activation
27 | COc1cc(C(=O)N(C)CCOc2ccccc2)ccc1OCC(=O)Nc1cccc(C(F)(F)F)c1 | inactive | 
28 | CCOC(=O)C1=C(C)NC(C)=C(C(=O)OCC)C1C(=O)OCC(=O)NCc1ccc(F)cc1 | inactive | 
29 | C=CCN(C(=O)Cn1ncc2c1-c1cc(C)ccc1OC2)c1ccccc1 | inactive | 
30 | CCCCC[C@H](C)N1C[C@H](COCc2ccccc2)Oc2cc(N3CCC[C@H]3C(N)=O)ccc2S1(=O)=O | inactive | 
31 | Cc1ccc(C)c(-c2csc(N)c2C(=O)OC(C)C)c1 |  | 30% [at 30.8 µM]
32 | CN1C(=O)/C(=C2/C=Cc3ccccc3N2CCCS(=O)(=O)O)SC1=S | inactive | 
33 | CCCCC[C@@H](C)N1C[C@H](COCc2ccccc2)Oc2cc(N3CC[C@H](N(C)C)C3)ccc2S1(=O)=O | inactive | 
34 | CC(Nc1ccc(Cl)cc1)c1cc(Cl)ccc1O (stereo unspecified) | inactive | 
35 | COc1ccccc1NS(=O)(=O)c1ccc2ccccc2c1 |  | 16.4% [at 30.8 µM]
36 | COc1ccc(C(=O)c2ccccc2Cl)cc1OC | inactive | 
37 | CCOc1ccc(C(=O)CCN2CCCCCC2)cc1 | inactive | 
38 | CC(C)CCNC(=O)C(CC(C)C)N(Cc1ccc2c(c1)OCO2)C(=O)c1snc(C(N)=O)c1N (stereo unspecified) | inactive | 
39 | Cc1ccc(O)c(CNc2ccc(S(=O)(=O)Nc3nccs3)cc2)c1 |  | 19.2% [at 30.8 µM]
40 | Nc1ccc2nc3c(=O)[nH]c(=S)[nH]c3nc2c1 | 44.7 µM (active) | 
41 | Cc1ccccc1-c1ccc(CN2C(C(C)C)C(=O)N(Cc3cn(CCC4OCCO4)nn3)CCS2(=O)=O)cc1 (stereo unspecified) | inactive | 
